Results on 155 variants are retold here after a collection of fitness landscapes (doi:10.1126/science.1257360).

In all, about 140,000 sequences were measured (“enrichment ratio after two sorts for PhoP signalling”: median about 0, highest 2% from about 11 on). The sample holds the highest values, similar sequences and a random draw of the others, so the mix is not that of the screen. Where only a bound is given, the exact number is not on record here.

The labels stand for the following.
B1: PhoQ; a variant is named by its letters at X, in order, P23837 (parent)
chain: MKKLLRLFFPLSLRVRFLLATAAVVLVLSLAYGMVALIGYSVSFDKTTFRLLRGESNLFYTLAKWENNKLHVELPENIDKQSPTMTLIYDENGQLLWAQRDVPWLMKMIQPDWLKSNGFHEIEADVNDTSLLLSGDHSIQQQLQEVREDDDDAEMTHSVAVNVYPATSRMPKLTIVVVDTIPVELKSSYMVWSWFIYVLSANLLLVIPLLWVAAWWSLRPIEALAKEVRELEEHNRELLNPATTRELTSLVRNLNRLLKSERERYDKYRTTLTDLTHSLKTPLXXLQXXLRSLRSEKMSVSDAEPVMLEQISRISQQIGYYLHRASMRGGTLLSRELHPVAPLLDNLTSALNKVYQRKGVNISLDISPEISFVGEQNDFVEVMGNVLDNACKYCLEFVEISARQTDEHLYIVVEDDGPGIPLSKREVIFDRGQRVDTLRPGQGVGLAVAREITEQYEGKIVAGESMLGGARMEVIFGRQHSAPKDE

Variants of B1 are the subject of the assay. Nature of the assay: enrichment ratio after two sorts for PhoP signalling (ratio (wild type AVST 3.29)); higher = more functional. The note with it: with PhoP (E. coli).
Consider PKDI, for which the enrichment ratio was no more than 0.25.

For LYLD, the enrichment ratio was no more than 0.25. Next, HNKV: no more than 0.25; VKIK: no more than 0.25. As for ALCW, the figure is 6.49; as for YKFA, no more than 0.25; as for VGHR, no more than 0.25.

As to HQYF, the enrichment ratio is no more than 0.25. For the variant FEVV, the enrichment ratio was 11.9. Regarding TEVV, the enrichment ratio came out at 12.9. For the variant SQVV, the enrichment ratio is 8.77.

For the variant SLVV, the enrichment ratio was 1.38. As to NEVV, the enrichment ratio is no more than 0.25. In the case of MEVV, the enrichment ratio turned out to be 2.27. Next, GETD: no more than 0.25. As for MAVV, the enrichment ratio is no more than 0.25. Regarding SEVV, the enrichment ratio was found to be 13.1. On to GEVV, for which the enrichment ratio was found to be 17.2. With GGVV, the enrichment ratio was no more than 0.25.

As to FCVV, the enrichment ratio was no more than 0.25. Consider NFKG, for which the enrichment ratio was no more than 0.25. Regarding QAIA, the enrichment ratio was no more than 0.25.

Regarding KYGI, the enrichment ratio was no more than 0.25. On to SNGI, for which the enrichment ratio was determined as 12.1. For SRGI, the enrichment ratio is no more than 0.25.

In the case of STGI, the enrichment ratio worked out at 4.79. In the case of SNFP, the enrichment ratio was no more than 0.25. Consider SCGI, for which the enrichment ratio amounted to 12.6. Take FMGW: the enrichment ratio is no more than 0.25.

Consider HQYK, for which the enrichment ratio was no more than 0.25. Regarding SCLN, the enrichment ratio came out at 11.7. In the case of SCVA, the enrichment ratio came to 4.93. For the variant SWLN, the enrichment ratio was no more than 0.25. In the case of SCLT, the enrichment ratio amounted to 13.3. Take SCNT: the enrichment ratio was no more than 0.25. For the variant SCDT, the enrichment ratio is no more than 0.25. Take SCVT: the enrichment ratio was determined as 1.01. Turning to SCLA, the enrichment ratio was found to be 11.8. On to SCIT, for which the enrichment ratio is 1.21. Take SCLS: the enrichment ratio turned out to be 9.62. For SCAT, the enrichment ratio is 16.1.

In the case of SCVN, the enrichment ratio turned out to be 11.1. Consider PRNP, for which the enrichment ratio is no more than 0.25. Consider AWLY, for which the enrichment ratio is no more than 0.25. On to SHFY, for which the enrichment ratio was no more than 0.25. Next, VDWL: no more than 0.25; MMEY: no more than 0.25.

EQTE: the enrichment ratio was no more than 0.25. Turning to SQTE, the enrichment ratio was found to be 26.5. For TQTE, the enrichment ratio was 26.4. Next, FQTE: no more than 0.25. Next, KSTE: no more than 0.25; TQQK: no more than 0.25; YTEA: no more than 0.25. Turning to PPGL, the enrichment ratio is no more than 0.25.

With AGLC, the enrichment ratio is 12.4. Next, VFLC: no more than 0.25; GGLC: 4.03. As for VYLC, the enrichment ratio is no more than 0.25. As for VGLC, the figure is 16.6.

As for AALC, the enrichment ratio was 13.9.

Regarding TGLC, the enrichment ratio is 10. Turning to YALC, the enrichment ratio was found to be 3.77.

Take NALC: the enrichment ratio is no more than 0.25. For the variant NNPM, the enrichment ratio is no more than 0.25.

Regarding QKWG, the enrichment ratio is no more than 0.25. As to ASFD, the enrichment ratio was no more than 0.25. On to KIHF, for which the enrichment ratio was no more than 0.25.

For the variant NGVA, the enrichment ratio was no more than 0.25. Take KLRA: the enrichment ratio was no more than 0.25. For SFAC, the enrichment ratio is no more than 0.25. As for DMAC, the figure is no more than 0.25; as for SEAC, 19.8; as for STAC, 4.33. With SLAC, the enrichment ratio stood at 2.46. For MMAC, the enrichment ratio worked out at 3.29. As for NEAC, the figure is 15.1.

Consider YWAC, for which the enrichment ratio was no more than 0.25. As for MEAC, the enrichment ratio was 37.3.

Turning to MKAC, the enrichment ratio is no more than 0.25. As to QKAC, the enrichment ratio is no more than 0.25. For the variant QEAC, the enrichment ratio stood at 16. For the variant NIYV, the enrichment ratio was no more than 0.25. For IRLQ, the enrichment ratio was no more than 0.25. Turning to HPHQ, the enrichment ratio was no more than 0.25. For QISV, the enrichment ratio was no more than 0.25. For the variant SDLF, the enrichment ratio is no more than 0.25. Regarding TCEE, the enrichment ratio is no more than 0.25. As for MKWH, the enrichment ratio is no more than 0.25.

With QAWW, the enrichment ratio was no more than 0.25. As for QCDG, the figure is no more than 0.25.

In the case of YQQR, the enrichment ratio was no more than 0.25. As to KAAC, the enrichment ratio was no more than 0.25. KSAC: the enrichment ratio was no more than 0.25. As for EQAC, the figure is no more than 0.25; as for VEAC, 0.99. As to SSAC, the enrichment ratio came out at 11.3. As to FSAC, the enrichment ratio was no more than 0.25.

Take NQAC: the enrichment ratio was no more than 0.25.

Regarding TEAC, the enrichment ratio worked out at 25.6. Regarding SQAC, the enrichment ratio stood at 13.4. On to PWYS, for which the enrichment ratio was no more than 0.25. Next, WGDA: no more than 0.25. Turning to NQIK, the enrichment ratio is no more than 0.25.

Take TQSM: the enrichment ratio is 23.3. Take TQHQ: the enrichment ratio was determined as 13.8. On to TQSF, for which the enrichment ratio is 7.45. Turning to LAQF, the enrichment ratio is no more than 0.25. Turning to TQHF, the enrichment ratio came to 16.2.

Consider RNSM, for which the enrichment ratio is no more than 0.25. For the variant TQMS, the enrichment ratio came to 4.53. For the variant TQQF, the enrichment ratio stood at 33.4. TQTD: the enrichment ratio is no more than 0.25. As for TQHP, the figure is no more than 0.25; as for DWSM, no more than 0.25.

As to TQHI, the enrichment ratio turned out to be 3.97. With NYQY, the enrichment ratio was no more than 0.25. Regarding NTGP, the enrichment ratio was no more than 0.25. Next, YRMS: no more than 0.25; FSKE: no more than 0.25; MTHL: 7.87. On to PNLT, for which the enrichment ratio is no more than 0.25. As to TPTL, the enrichment ratio is no more than 0.25. Take SMDI: the enrichment ratio was no more than 0.25. Turning to REVG, the enrichment ratio was no more than 0.25. On to WQFM, for which the enrichment ratio was no more than 0.25.

With PAAY, the enrichment ratio is no more than 0.25.

For the variant ENTT, the enrichment ratio is no more than 0.25. Take GKMH: the enrichment ratio was no more than 0.25. As for KCNH, the figure is no more than 0.25; as for LNPK, no more than 0.25; as for DECI, no more than 0.25. Take NECS: the enrichment ratio is no more than 0.25. Regarding MELS, the enrichment ratio was found to be 9.24. Next, MEGM: no more than 0.25. In the case of MECK, the enrichment ratio came out at 27.3. For the variant DECV, the enrichment ratio came out at 25.8. Consider MERM, for which the enrichment ratio was no more than 0.25. For the variant DPCV, the enrichment ratio is no more than 0.25. For MEWI, the enrichment ratio is 24. For the variant MELA, the enrichment ratio is no more than 0.25. As for MECS, the figure is 11.2; as for MKCS, no more than 0.25; as for VHCY, no more than 0.25. Turning to MPCS, the enrichment ratio is no more than 0.25.

Regarding PKNK, the enrichment ratio was no more than 0.25. As for PCQL, the figure is no more than 0.25; as for ICAL, 0.516. Consider STWD, for which the enrichment ratio was no more than 0.25. Consider TWLL, for which the enrichment ratio is no more than 0.25. FYED: the enrichment ratio was no more than 0.25. For the variant FVPW, the enrichment ratio was no more than 0.25. Take NCRM: the enrichment ratio was no more than 0.25. As for MMCV, the figure is 4.31. MECV: the enrichment ratio is 18.2.
